Assay results as given in PubChem BioAssay AID1159580 (chemical genetic matrix, 2015).
Among all 5,500 compounds or so, about 2,000 (36%) were called active. Not shown: some 18% with an inconclusive outcome. Cut-off read from the data, not from the text of the source: active = normalized growth mostly below about 0.91 (no sharp cut-off); inconclusive = no clear call, values can overlap the other calls; inactive = mostly above about 0.92. The list shows a part of the results.

Test: chemical genetic growth profiling, strain panel (AID 1159580);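 note: tested at 20 µM; growth read once vehicle control cultures reached saturation at 30 °C; 1 = growth at the plate median or of vehicle wells; lower values mean less growth of the strain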
Conditions: growth OD
[1] = S. cerevisiae deletion strains, locus YAL013W, strain DEP1, hits give low values
[2] = S. cerevisiae deletion strains, locus YBR229C, strain ROT2, hits give low values
[3] = S. cerevisiae deletion strains, locus YDL101C, strain DUN1, hits give low values
[4] = S. cerevisiae deletion strains, locus YDL134C, strain PPH21, hits give low values
[5] = S. cerevisiae deletion strains, locus YDR150W, strain NUM1, hits give low values
[6] = S. cerevisiae deletion strains, locus YEL061C, strain CIN8, hits give low values
[7] = S. cerevisiae deletion strains, locus YGR078C, strain PAC10, hits give low values
[8] = S. cerevisiae deletion strains, locus YHR030C, strain SLT2, hits give low values
[9] = S. cerevisiae deletion strains, locus YHR087W, strain rtc3, hits give low values
[10] = S. cerevisiae deletion strains, locus YJL187C, strain SWE1, hits give low values
[11] = S. cerevisiae deletion strains, locus YJR043C, strain POL32, hits give low values
[12] = S. cerevisiae deletion strains, locus YJR075W, strain HOC1, hits give low values
[13] = S. cerevisiae deletion strains, locus YKL190W, strain CNB1, hits give low values
[14] = S. cerevisiae deletion strains, locus YLR039C, strain RIC1, hits give low values
[15] = S. cerevisiae deletion strains, locus YLR058C, strain SHM2 (second series), hits give low values
[16] = S. cerevisiae deletion strains, locus YLR085C, strain ARP6, hits give low values
[17] = S. cerevisiae deletion strains, locus YLR262C, strain YPT6, hits give low values
[18] = S. cerevisiae deletion strains, locus YML094W, strain GIM5, hits give low values
[19] = S. cerevisiae deletion strains, locus YMR219W, strain ESC1, hits give low values
[20] = S. cerevisiae deletion strains, locus YMR263W, strain SAP30, hits give low values
[21] = S. cerevisiae deletion strains, locus YMR307W, strain GAS1, hits give low values
[22] = S. cerevisiae deletion strains, locus YNL153C, strain GIM3, hits give low values
[23] = S. cerevisiae deletion strains, locus YNL298W, strain CLA4 (second series), hits give low values
[24] = S. cerevisiae deletion strains, locus YNL322C, strain KRE1, hits give low values
[25] = S. cerevisiae deletion strains, locus YNR030W, strain Alg12, hits give low values
[26] = S. cerevisiae deletion strains, locus YOL006C, strain TOP1, hits give low values
[27] = S. cerevisiae deletion strains, locus YPL055C, strain LGE1, hits give low values
[28] = S. cerevisiae deletion strains, locus YPL241C, strain CIN2, hits give low values
[29] = S. cerevisiae deletion strains, locus YPR135W, strain CTF4, hits give low values
[30] = S. cerevisiae deletion strains, locus YAR019C, strain CDC15, hits give low values
[31] = S. cerevisiae deletion strains, locus YBL105C, strain PKC1, hits give low values
[32] = S. cerevisiae deletion strains, locus YBR135W, strain CKS1, hits give low values
[33] = S. cerevisiae deletion strains, locus YBR136W, strain MEC1, hits give low values
[34] = S. cerevisiae deletion strains, locus YBR160W, strain CDC28, hits give low values
[35] = S. cerevisiae deletion strains, locus YDL017W, strain CDC7, hits give low values
[36] = S. cerevisiae deletion strains, locus YDL028C, strain MPS1, hits give low values
[37] = S. cerevisiae deletion strains, locus YDL108W, strain KIN28, hits give low values
[38] = S. cerevisiae deletion strains, locus YDL132W, strain cdc53, hits give low values
[39] = S. cerevisiae deletion strains, locus YDL214C, strain PRR2, hits give low values
[40] = S. cerevisiae deletion strains, locus YDR052C, strain DBF4, hits give low values
[41] = S. cerevisiae deletion strains, locus YDR054C, strain cdc34, hits give low values
[42] = S. cerevisiae deletion strains, locus YDR226W, strain ADK1, hits give low values
[43] = S. cerevisiae deletion strains, locus YDR477W, strain SNF1, hits give low values
[44] = S. cerevisiae deletion strains, locus YER123W, strain YCK3, hits give low values
[45] = S. cerevisiae deletion strains, locus YER133W, strain GLC7, hits give low values
[46] = S. cerevisiae deletion strains, locus YFL009W, strain cdc4, hits give low values
[47] = S. cerevisiae deletion strains, locus YFL029C, strain CAK1, hits give low values
[48] = S. cerevisiae deletion strains, locus YFR003C, strain YPI1, hits give low values
[49] = S. cerevisiae deletion strains, locus YFR019W, strain FAB1, hits give low values
[50] = S. cerevisiae deletion strains, locus YFR028C, strain CDC14, hits give low values
[51] = S. cerevisiae deletion strains, locus YGR040W, strain KSS1, hits give low values
[52] = S. cerevisiae deletion strains, locus YGR052W, strain FMP48, hits give low values
[53] = S. cerevisiae deletion strains, locus YGR092W, strain DBF2, hits give low values
[54] = S. cerevisiae deletion strains, locus YHR079C, strain IRE1, hits give low values
[55] = S. cerevisiae deletion strains, locus YHR082C, strain KSP1, hits give low values
[56] = S. cerevisiae deletion strains, locus YHR205W, strain SCH9, hits give low values
[57] = S. cerevisiae deletion strains, locus YIL147C, strain SLN1, hits give low values
[58] = S. cerevisiae deletion strains, locus YJL095W, strain BCK1, hits give low values
[59] = S. cerevisiae deletion strains, locus YJL128C, strain PBS2, hits give low values
[60] = S. cerevisiae deletion strains, locus YJL157C, strain FAR1, hits give low values
[61] = S. cerevisiae deletion strains, locus YJR016C, strain ILV3, hits give low values
[62] = S. cerevisiae deletion strains, locus YJR066W, strain TOR1 (second series), hits give low values
[63] = S. cerevisiae deletion strains, locus YJR066W, strain TOR1, hits give low values
[64] = S. cerevisiae deletion strains, locus YKL048C, strain ELM1, hits give low values
[65] = S. cerevisiae deletion strains, locus YKL067W, strain YNK1, hits give low values
[66] = S. cerevisiae deletion strains, locus YKL101W, strain HSL1, hits give low values
[67] = S. cerevisiae deletion strains, locus YKL193C, strain SDS22, hits give low values
[68] = S. cerevisiae deletion strains, locus YKL203C, strain TOR2, hits give low values
[69] = S. cerevisiae deletion strains, locus YLR113W, strain HOG1, hits give low values
[70] = S. cerevisiae deletion strains, locus YLR133W, strain CKI1, hits give low values
[71] = S. cerevisiae deletion strains, locus YLR403W, strain SFP1, hits give low values
[72] = S. cerevisiae deletion strains, locus YML070W, strain DAK1, hits give low values
[73] = S. cerevisiae deletion strains, locus YMR001C, strain CDC5, hits give low values
[74] = S. cerevisiae deletion strains, locus YMR205C, strain PFK2 (second series), hits give low values
[75] = S. cerevisiae deletion strains, locus YMR277W, strain FCP1, hits give low values
[76] = S. cerevisiae deletion strains, locus YNL006W, strain LST8, hits give low values
[77] = S. cerevisiae deletion strains, locus YNL020C, strain ARK1, hits give low values
[78] = S. cerevisiae deletion strains, locus YNL161W, strain CBK1, hits give low values
[79] = S. cerevisiae deletion strains, locus YNL183C, strain NPR1, hits give low values
[80] = S. cerevisiae deletion strains, locus YNL207W, strain RIO2, hits give low values
[81] = S. cerevisiae deletion strains, locus YNL222W, strain SSU72, hits give low values
[82] = S. cerevisiae deletion strains, locus YNL307C, strain MCK1 (second series), hits give low values
[83] = S. cerevisiae deletion strains, locus YOL078W, strain AVO1, hits give low values
[84] = S. cerevisiae deletion strains, locus YOL136C, strain PFK27, hits give low values
[85] = S. cerevisiae deletion strains, locus YOR061W, strain CKA2, hits give low values
[86] = S. cerevisiae deletion strains, locus YOR119C, strain RIO1, hits give low values
[87] = S. cerevisiae deletion strains, locus YOR231W, strain MKK1, hits give low values
[88] = S. cerevisiae deletion strains, locus YOR329C, strain SCD5, hits give low values
[89] = S. cerevisiae deletion strains, locus YPL031C, strain PHO85, hits give low values
[90] = S. cerevisiae deletion strains, locus YPL153C, strain RAD53, hits give low values
[91] = S. cerevisiae deletion strains, locus YPL204W, strain HRR25, hits give low values
[92] = S. cerevisiae deletion strains, locus YPL209C, strain IPL1, hits give low values
[93] = S. cerevisiae deletion strains, locus YPL256C, strain CLN2, hits give low values
[94] = S. cerevisiae deletion strains, locus YPR025C, strain CCL1, hits give low values
[95] = S. cerevisiae deletion strains, locus YPR106W, strain ISR1, hits give low values
[96] = S. cerevisiae deletion strains, locus YPR111W, strain DBF20, hits give low values
[97] = S. cerevisiae deletion strains, strain NNK1, hits give low values
[98] = S. cerevisiae deletion strains, strain TSCII, hits give low values

Measured: normalized growth

Nc1ccccc1C(=O)N/N=C\c1cccc2ccccc12
active: [4] 0.813 | [6] 0.85 | [8] 0.461 | [14] 0.734 | [16] 0.615 | [17] 0.803 | [18] 0.831 | [21] 0.526 | [23] 0.807 | [25] 0.875 | [26] 0.535 | [28] 0.819
inactive: [1] 0.994 | [2] 0.977 | [3] 1.01 | [5] 0.971 | [7] 0.993 | [9] 0.992 | [10] 0.994 | [11] 1.01 | [12] 0.979 | [13] 0.944 | [15] 0.991 | [19] 0.989 | [20] 0.992 | [22] 1.01 | [24] 0.992 | [27] 0.973 | [29] 0.66

O=C(N/N=C\c1cc(Br)ccc1O)c1ccccc1Oc1ccccc1
inactive: [30] 0.963 | [31] 0.976 | [32] 0.981 | [33] 0.963 | [34] 0.973 | [35] 0.969 | [36] 0.96 | [3] 0.97 | [37] 0.971 | [38] 0.966 | [39] 0.932 | [40] 0.97 | [41] 0.968 | [42] 0.972 | [43] 0.943 | [44] 0.879 | [45] 0.955 | [46] 0.964 | [47] 0.953 | [48] 0.969 | [49] 0.953 | [50] 0.965 | [51] 0.942 | [52] 0.954 | [53] 0.914 | [8] 0.854 | [54] 0.885 | [55] 0.924 | [56] 0.838 | [57] 0.949 | [58] 0.846 | [59] 0.928 | [60] 0.955 | [61] 0.979 | [62] 0.901 | [63] 0.953 | [64] 0.915 | [65] 0.923 | [66] 0.89 | [67] 0.972 | [68] 1 | [70] 0.916 | [71] 0.927 | [72] 0.888 | [73] 0.972 | [74] 0.919 | [75] 0.98 | [76] 0.977 | [77] 0.935 | [78] 0.982 | [79] 0.883 | [80] 0.976 | [81] 0.969 | [82] 0.912 | [83] 0.98 | [84] 0.909 | [85] 0.939 | [86] 0.97 | [87] 0.892 | [88] 0.968 | [89] 0.94 | [90] 0.934 | [91] 0.94 | [92] 0.974 | [94] 0.969 | [95] 0.976 | [96] 0.947 | [97] 0.959 | [98] 0.972
active: [69] 0.694 | [93] 0.764

Nc1ccccc1C(=O)N/N=C\c1cc(Br)ccc1O
active: [53] 0.452 | [69] 0.784 | [93] 0.779
inactive: [30] 0.985 | [31] 0.984 | [32] 0.981 | [33] 0.982 | [34] 0.989 | [35] 0.98 | [36] 0.976 | [3] 0.984 | [37] 0.982 | [38] 0.97 | [39] 0.972 | [40] 0.99 | [41] 0.97 | [42] 0.96 | [43] 0.961 | [44] 0.877 | [45] 0.979 | [46] 0.965 | [47] 0.971 | [48] 0.974 | [49] 0.985 | [50] 0.985 | [51] 0.982 | [52] 0.925 | [8] 0.855 | [54] 0.828 | [55] 1.02 | [56] 0.866 | [57] 0.981 | [58] 0.798 | [59] 0.933 | [60] 0.947 | [61] 0.976 | [62] 0.903 | [63] 0.976 | [64] 0.928 | [65] 0.948 | [66] 0.901 | [67] 0.976 | [68] 1.02 | [70] 0.927 | [71] 0.88 | [72] 0.901 | [73] 0.986 | [74] 0.939 | [75] 0.976 | [76] 0.995 | [77] 0.929 | [78] 0.979 | [79] 0.958 | [80] 0.979 | [81] 0.981 | [82] 0.871 | [83] 0.984 | [84] 0.898 | [85] 0.922 | [86] 1.08 | [87] 0.871 | [88] 0.98 | [89] 0.95 | [90] 0.927 | [91] 0.947 | [92] 0.985 | [94] 0.979 | [95] 0.968 | [96] 0.969 | [97] 0.988 | [98] 0.99

O=C(N/N=C\c1c(O)ccc2ccccc12)N/N=C\c1c(O)ccc2ccccc12
inactive: [1] 0.996 | [2] 0.975 | [3] 1.02 | [4] 0.94 | [5] 0.908 | [6] 0.962 | [7] 1.01 | [8] 0.875 | [9] 0.989 | [10] 0.994 | [11] 0.988 | [12] 1.07 | [13] 1.01 | [14] 1.03 | [15] 0.992 | [16] 0.899 | [17] 0.953 | [18] 0.924 | [19] 1.02 | [20] 0.928 | [21] 1.09 | [22] 0.951 | [23] 0.879 | [24] 1.02 | [25] 0.928 | [26] 0.888 | [27] 1.01 | [28] 0.939 | [29] 0.968 | S. cerevisiae strains, strain wild type, hits give low values 0.994
